For 16 compounds, activation and Potency results are on record in PubChem BioAssay (NCATS).

Values without a mark were called inactive. Records with an inconclusive call do not appear. Calls of active or inactive are those of the source. Unless noted, calls follow the shape of the dose curve; as a rule, active = well fitted curve in the direction sought with a large enough effect; inconclusive = small, poorly fitted or top-dose-only effect, or another doubt; inactive = no such curve, though single readings can be large; an effect the other way counts as inactive or inconclusive.

Experiment [1] in a line: qHTS Assay for Identification of Small Molecule Agonists for Hypoxia Response Element Signaling Pathway (AID 914; active = well fitted activation curve with a large enough effect in the signal ratio, with a control signal flat, not every such curve was filed as active; the % refers to the signal ratio; also: % of control where 0% means no effect). The settings on record: ME-180 (cervical carcinoma) HRE-bla reporter, beta-lactamase ratio, CoCl2, 17 h; hits give high values. Summed up:
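A beta-lactamase reporter under hypoxia response element control in ME-180 cells served as the system. Compound titrations plus EC50 CoCl2 ran 17 h at 37 degrees Celsius; AC50 values were fitted from %Activity.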
In general terms: Quantitative high-throughput screening tests each substance at several concentrations.

Experiment [2] can be described thus: Confirmation and Secondary Assay for Modulators of Hemoglobin Beta Chain Splicing at IVS2 705 locus (AID 930).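 Also: HeLa cells stably expressing the EGFP-705 splicing reporter; GFP fluorescence per well restored by corrected splicing of the IVS2-705 intron in EGFP; % of control where 0% means no effect.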 The settings on record: HeLa EGFP-705 splicing reporter, GFP fluorescence, 48 h; series mostly up to 46.1 µM. Summed up:
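Fluorescence gain (488 nm laser, 500-520 nm PMT) reflects restored correct splicing of a mutant IVS2-705 intron inside EGFP in stably transfected HeLa cells after 2-day compound treatment.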

The nature of experiment [3]: MultiTox-Fluor Cytotoxicity Assay - LYMP1-001 - Live Cells (AID 947).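 Also: 0% = DMSO only and full inhibition = tetraoctylammonium bromide control.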 The settings on record: LYMP1-001 lymphoblastoid cells, live-cell protease fluorescence viability; series mostly up to 92.2 µM.
A short description of experiment [4]: Cell Viability - LYMP1-002 - Assay at 16 hr (AID 948).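 Also: 0% = DMSO alone and full effect = 92 µM tetraoctylammonium bromide.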 The settings on record: LYMP1-002 lymphoblastoid cell viability; series mostly up to 92.2 µM. The gist of the method: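 ATP luminescence (CellTiter-Glo) was measured after 16 hr compound exposure at 37 C of 2500 lymphoblastoid LYMP1-002 cells per well. Concentration-response curves were fitted with the Hill equation to give AC50.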

Experiment [5] can be described thus: qHTS Assay for Identification of Small Molecule Antagonists for Thrombopoietin (TPO) Signaling Pathway (AID 918). Also: potency is read from the fitted curve at half-maximal effect; nearly all actives have a fitted effect of over 60% in size. The settings on record: TPO-dependent cell signaling reporter, antagonist mode. The gist of the method:
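Luminescence read-out: GPIIb-promoter luciferase in Ba/F3 cells carrying human TPO receptor. Compounds added with 26 pM TPO (EC50), 24 hrs, 37 C, 5% CO2; cells deprived of IL-3 overnight beforehand. Inhibition of signal scored.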

The target in experiment [6] is Muscarinic acetylcholine receptor M1 (Rattus norvegicus) (UniProt P08482). The experiment can be described thus: qHTS Assay for Antagonists of Acetylcholine Muscarinic M1 Receptor: Measurement of IP-One Response (AID 944). Also: nearly all actives have a fitted effect of over 75% in size. The settings on record: CHO-M1 cells, IP-One HTRF, antagonist mode; series mostly up to 46.1 µM. Summed up: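 Read-out: HTRF competition between d2-IP1 and Eu-cryptate anti-IP1 antibody, emission 620 and 665 nm. Stimulus was carbachol, EC80 (200 nM), for 30 min in M1-CHO cells (rat receptor), after 10 min compound pre-treatment.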
Chain of Muscarinic acetylcholine receptor M1 (Rattus norvegicus) (P08482 whole entry, looked up): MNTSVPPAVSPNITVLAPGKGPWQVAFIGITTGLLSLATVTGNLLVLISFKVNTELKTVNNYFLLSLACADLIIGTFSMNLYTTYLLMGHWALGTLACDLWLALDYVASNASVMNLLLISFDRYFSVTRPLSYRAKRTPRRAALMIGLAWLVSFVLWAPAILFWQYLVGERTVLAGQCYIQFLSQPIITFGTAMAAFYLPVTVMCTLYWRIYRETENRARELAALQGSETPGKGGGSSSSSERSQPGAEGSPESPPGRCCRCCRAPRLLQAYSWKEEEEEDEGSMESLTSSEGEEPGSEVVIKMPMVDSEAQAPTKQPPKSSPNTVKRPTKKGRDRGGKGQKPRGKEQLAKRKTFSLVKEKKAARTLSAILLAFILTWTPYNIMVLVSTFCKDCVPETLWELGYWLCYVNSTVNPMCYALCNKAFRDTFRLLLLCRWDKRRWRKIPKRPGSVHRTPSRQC

In experiment [7] the target is Pyruvate kinase (Leishmania mexicana) (UniProt Q27686). The experiment can be described thus: qHTS Validation Assay for Inhibitors of Leishmania Mexicana Pyruvate Kinase (AID 945). Also: potency is read from the fitted curve at half-maximal effect. The settings on record: purified L. mexicana pyruvate kinase, enzyme activity, E451W mutant enzyme; series mostly up to 57.5 µM. Summed up: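 Compounds are tested as eight-point concentration series. Reactions contain 0.2 nM LmPYK E451W, 0.5 mM PEP, 0.1 mM ADP, 7 mM MgCl2 and 50 mM KCl at pH 7.2, run 1 h at room temperature, then read by PKLight luminescence.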
Chain of Pyruvate kinase (Leishmania mexicana) (Q27686 2-499 E452W): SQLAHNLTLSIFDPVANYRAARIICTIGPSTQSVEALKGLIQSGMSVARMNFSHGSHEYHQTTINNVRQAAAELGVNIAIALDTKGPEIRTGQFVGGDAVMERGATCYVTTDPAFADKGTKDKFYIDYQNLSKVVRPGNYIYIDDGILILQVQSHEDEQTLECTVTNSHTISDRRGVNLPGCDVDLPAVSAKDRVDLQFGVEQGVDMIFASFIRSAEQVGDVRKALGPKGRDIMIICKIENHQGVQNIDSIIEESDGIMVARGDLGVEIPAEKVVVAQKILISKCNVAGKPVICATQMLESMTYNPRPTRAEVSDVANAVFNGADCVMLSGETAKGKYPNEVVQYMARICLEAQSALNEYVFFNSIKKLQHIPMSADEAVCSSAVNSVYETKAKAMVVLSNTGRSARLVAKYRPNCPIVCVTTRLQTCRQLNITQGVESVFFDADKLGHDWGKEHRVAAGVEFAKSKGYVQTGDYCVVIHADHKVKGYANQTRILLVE

A short description of experiment [8]: qHTS Assay for Identification of Small Molecule Agonists for Thrombopoietin (TPO) Signaling Pathway (AID 917). Also: potency is read from the fitted curve at half-maximal effect. The settings on record: TPO signaling pathway reporter cells, agonist qHTS, stimulated with TPO at its EC50; series mostly up to 38.5 µM. Summed up:
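Luciferase reporter (Glycoprotein IIb promoter) in IL-3-deprived Ba/F3 cells carrying human TPO receptor; compounds co-added with 26 pM TPO, incubated 24 h, 37 C. Steadylite luminescence measured after 10 min.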

Experiment [9] in a line: qHTS Assay for Identification of Small Molecule Agonists for NFkB Signaling Pathway (AID 928; calls by dose curve). The settings on record: NFkB beta-lactamase reporter cells, blue/green ratio. The protocol: NIH Molecular Libraries Screening Centers Network [MLSCN]
NIH Chemical Genomics Center [NCGC]
The TNF alpha/NFkB signaling pathway was assayed in NFkB-bla cells (Invitrogen), a ME-180 cervical carcinoma line containing a stably integrated beta-lactamase reporter gene controlled by a NFkB response element. […] The assay was screened at the EC50 of TNF alpha activation to identify activators of TNF alpha/NFkB signaling.
NCGC Assay Protocol Summary:
Cells were trypsinized, washed in assay medium (AM, OPTI MEM with 0.5% fetal bovine serum, 0.1 mM nonessential amino acids, 1 mM sodium pyruvate, 10mM HEPES pH 7.3, 100U/ml penicillin, and 100 ug/ml streptomycin) and plated at 1000 cells/5 uL/well into black clear-bottom 1536 well plates. After an overnight incubation at 37 C and 5% CO2, 23 nL of compound were delivered by a pin tool, 1 uL of TNF alpha (10 pM final concentration in AM) was added and plates were incubated at 37 C for 5 hrs. One uL of LiveBLAzerTM detector mix (Invitrogen) was added, the plates incubated at room temperature for 2 hrs, and fluorescence intensity at 460 and 530 nm emission was measured at 405 nm excitation by an Envision (Perkin Elmer).

Regarding `c1ccc2[nH]c(-c3cscn3)nc2c1`, the activation in [1] is -2.82%. For the same compound, the Potency result in experiment [2], in experiment [3] and in experiment [4] was “inactive” each time.
Turning to `C[C@H](Cc1ccc(O)c(O)c1)[C@@H](C)Cc1ccc(O)c(O)c1`, the Potency in experiment [5] is 5.01 µM (active). The Potency entry in experiment [6] and in experiment [7] was “inactive” each time.
Consider `CCN(CC)C(=S)SSC(=S)N(CC)CC`, for which the Potency in experiment [5] is 0.398 µM (active). The Potency result in [2] and in [6] was “inactive” throughout.
Take `Cc1ncc([N+](=O)[O-])n1CC(C)O` (centres undefined): the Potency entry in experiment [2] was “inactive”.
On to `CC1(C)NC(=O)N(c2ccc([N+](=O)[O-])c(C(F)(F)F)c2)C1=O`, for which the Potency result in experiment [8], in experiment [2] and in experiment [7] was “inactive” each time.
Regarding `NS(=O)(=O)c1cc(C(=O)O)c(NCc2ccco2)cc1Cl`, the activation in experiment [1] was -15.7%. Moreover, the Potency result in experiment [2], in [3] and in [4] was “inactive” in each case.
`CCCOc1ccc2nc(NC(=O)OC)[nH]c2c1`: the Potency result in experiment [2] is “inactive”.
Turning to `CN(C)CCc1c[nH]c2ccc(Cn3cncn3)cc12`, the Potency entry in [2] is “inactive”.
Same read-out and setting: the result for `O=C(O)c1cc(=O)c2c(OCC(O)COc3cccc4oc(C(=O)O)cc(=O)c34)cccc2o1` reads “inactive”.
For the compound `O=c1cc(N2CCOCC2)oc2c(-c3ccccc3)cccc12`, in [9], the Potency was 7.08 µM (active). The Potency entry in experiment [7] is “inactive”.
As for `CNC[C@H](O)c1ccc(O)c(O)c1`, the Potency result in experiment [8] and in experiment [7] was “inactive” throughout.
Consider `COc1ccc2cc([C@H](C)C(=O)O)ccc2c1`, for which the Potency entry in experiment [8] and in [7] was “inactive” each time.
As for `Cc1cccc(CN2CCN(C(c3ccccc3)c3ccc(Cl)cc3)CC2)c1` (centres undefined), the Potency entry in experiment [2] is “inactive”.
With `O=C(O)c1cn(-c2ccc(F)cc2)c2cc(N3CCNCC3)c(F)cc2c1=O`, the Potency entry in experiment [2] was “inactive”.
On to `Cc1cccc(C#Cc2ccccc2)n1`, for which the values for the Potency in experiment [8] and in [7] were 1 µM (active) and 15.8 µM (active), respectively.
Regarding `NC(=NCc1ccccc1)NC(=O)c1nc(Cl)c(N)nc1N`, in experiment [8], the Potency was 12.6 µM (active). The Potency entry in experiment [2] and in experiment [7] was “inactive” in each case.
